# Screens as filed in PubChem BioAssay.
# Rows were chosen to be rich in hits. Some 3.9% of all compounds tested hit in one or more screens of this group.
# Bead autofluor = flagged as autofluorescent in microsphere protease counterscreen | compound autofluorescence counterscreen, microsphere flow cytometry; stronger effect = higher value | fluorescence intensity (concentration not given with the values) | 360,000 tested, 3.1% active; in the data active = fluorescence intensity above about 16000; inconclusive = no clear call, values can overlap the other calls
# BoNT-F LC inh = inhibitors of Botulinum neurotoxin F light chain protease; inhibition, % at 10 µM; AID 588497; 360,000 tested, 0.22% active; Multiplex microsphere protease cleavage assay, flow cytometry; in the data active = inhibition above about 35%, passing the limit was not always enough; inconclusive = no clear call, values can overlap the other calls; note: plate controls were buffer without enzyme for full effect and enzyme alone for no effect
# VHR inh abs = DUSP3 (human) phosphatase inhibition. P51452. 290,000 tested, 0.52% active. inhibition, % at 13.3 µM. recombinant VHR phosphatase, pNPP absorbance; in the data active = inhibition above about 50%
# Target sequence (P51452 whole entry, looked up): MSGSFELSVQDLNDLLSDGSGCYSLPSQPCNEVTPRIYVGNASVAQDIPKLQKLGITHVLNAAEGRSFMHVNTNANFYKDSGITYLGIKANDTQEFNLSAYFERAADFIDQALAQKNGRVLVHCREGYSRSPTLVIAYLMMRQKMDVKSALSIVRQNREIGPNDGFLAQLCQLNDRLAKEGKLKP
# BoNT-A LC inh2 = inhibitors of Botulinum neurotoxin A light chain protease | inhibition, % at 10 µM | AID 588499 | multiplex microsphere protease substrate cleavage, flow cytometry | 360,000 tested, 0.17% active; note: plate controls were buffer without enzyme for full effect and enzyme alone for no effect
# SARS 3CLpro inh = SARS-CoV 3CLpro protease inhibition; inhibition, % at 6 µM; recombinant SARS-CoV 3CLpro, quenched FRET peptide cleavage; P0C6X7; AID 1706; 290,000 tested, 0.14% active; in the data active = inhibition above about 12%
# Anthrax LF inh2 = anthrax lethal factor protease inhibition | AID 588501 | 360,000 tested, 0.12% active | inhibition, % at 10 µM | multiplex microsphere protease cleavage assay, LF; note: plate controls were buffer without enzyme for full effect and enzyme alone for no effect
# * hit, by the source's call; ? = inconclusive; . = no result given. Cut-off read from the data, not from the text of the source, unless noted: active = inhibition above about 30%; inconclusive = no clear call, values can overlap the other calls; inactive = below that.
SMILES,Bead autofluor,BoNT-F LC inh,VHR inh abs,BoNT-A LC inh2,SARS 3CLpro inh,Anthrax LF inh2
CN(C)CCNC(=O)CCn1nc(-c2ccc(Cl)cc2)ccc1=O,3762,10,24,0,-1,-9
O=C(NN1C(=O)/C(=C\c2cccnc2)SC1=S)C(c1ccccc1)c1ccccc1,2033,3,5,1,3,2
C[C@@H]1CN([C@H](C)CO)C(=O)CCCn2cc(nn2)CO[C@H]1CN(C)C(=O)c1ccccc1,4282,1,.,0,.,-2
Cc1nn(CCC(=O)NNC(=S)Nc2ccc(Cl)cc2)c(C)c1[N+](=O)[O-],7836,6,-14,2,3,-7
CCOC(=O)CSc1nc2c(c(=O)[nH]c(=O)n2C)n1C/C=C(/C)Cl,24116*,0,21,?,-4,-3
COc1ccc(S(=O)(=O)NCc2cccnc2)cc1OC,3965,-6,-8,2,-3,-1
COC(=O)C(CCSC)NC(=O)c1cn(-c2ccc(OC)cc2)c(=O)c2ccccc12 (stereo not drawn),4029,36*,-3,-1,0,-8
COc1cccc(/C=C/C(=O)OCC(=O)c2c[nH]c3ccccc23)c1,8437,1,.,3,.,2
CCOC(=O)C1CCN(Cc2cnc(Oc3ccc(OC)cc3)s2)CC1,24024*,-5,17,-4,2,-2
CC(=O)/C=C1/SC(CC(=O)O)C(=O)N1c1ccccc1 (stereo not drawn),17699*,12,14,8,1,-32
Cc1ccc(NC(=O)c2ccc(S(=O)(=O)N3CCC(C)CC3)cc2)cc1,20894*,-4,7,-3,2,0
Cc1oc(C)c(C(=O)O)c1COc1ccc(C(=O)O)cc1,4816,11,28,0,-6,4
CCOC(=O)C1CCCN(C(=O)CN2C(=O)c3ccccc3S2(=O)=O)C1 (stereo not drawn),3773,-3,.,0,.,1
O=[N+]([O-])c1ccccc1/C=N/Nc1nccnc1Cl,22518*,0,21,-1,1,-2
COc1ccc(C2CC(=O)N3CN(Cc4ccco4)CSC3=C2C#N)cc1 (stereo not drawn),20177*,2,14,?,1,1
CCCCN(CCCC)c1nc(OC)nc(-n2nnc(C(C)=O)c2C)n1,3058,-8,29,0,-4,-2
CC(=O)Nc1nonc1-c1nc2ccccc2n1Cc1ccccc1,3900,14,7,0,-2,2
Cn1c(=O)c2c(nc(CN3CCC(C(N)=O)CC3)n2CCc2ccccc2)n(C)c1=O,19348*,3,24,?,4,-1
O=C(CCc1nc2ccccc2s1)Nc1cccnc1,4261,-20,17,1,0,-4
O=C(C1CC(=O)N(C2CCCC2)C1)N1CCN(c2ccccc2)CC1 (stereo not drawn),5021,5,-8,3,-2,0
Cc1ccc2nc(-c3cccnc3)cc(C(=O)Nc3ccc(F)cc3C)c2c1,4335,-2,53*,1,4,1
COc1ccc(S(=O)(=O)N(CC(=O)NCc2ccncc2)c2ccc(C)cc2)cc1OC,4098,14,-4,0,0,-8
Cc1ccc2c(c1)CCCN2C(=O)c1ccoc1C,21940*,1,-4,1,-6,-2
Cc1cc(C)c2c(=O)n(CC(=O)Nc3cccc(Cl)c3C)sc2n1,3362,3,-16,54*,0,1
Cc1cn(C2CCCCC2)c(=O)[nH]c1=O,2835,5,.,0,.,-1
SMILES,Bead autofluor,BoNT-F LC inh,VHR inh abs,BoNT-A LC inh2,SARS 3CLpro inh,Anthrax LF inh2
CC(C)C(=O)Nc1ccc(Cc2ccc(NC(=O)C(C)C)c(O)c2)cc1O,16658*,-2,-13,0,-2,-2
Cc1ccc(CCNC(=O)Cc2ccc(NC3=NC4CS(=O)(=O)CC4S3)cc2)cc1 (stereo not drawn),4258,2,13,0,-1,2
O=C(Cn1nc(-c2ccccc2)ccc1=O)NCC1COCCO1 (stereo not drawn),19171*,7,27,4,-1,-5
Cc1ccc(S(=O)(=O)NCCC(=O)NCc2ccccc2)cc1,21858*,4,15,4,0,-7
O=C(Nc1ccc(C(=O)N2CCOCC2)cc1)c1ccccc1Cl,3907,-6,.,0,.,-4
CN1CCN(C(=S)C(=O)Nc2ccc(Br)cc2)CC1,3392,5,.,0,5,-3
COc1ccc2c(C(=O)CN3CCN(c4ccccc4)CC3)c[nH]c2c1,24933*,-1,16,?,-6,-2
CCOC(=O)C1CCCN(C(=O)CCCn2nnnc2CN2CCC(C)CC2)C1 (stereo not drawn),4247,8,-31,1,-1,-4
CS(=O)(=O)N(CC(=O)Nc1ccccc1)Cc1ccc(Cl)cc1,11059,-2,22,0,1,-4
CCOc1cc(/C=N/Nc2nn3cnnc3c3ccccc23)ccc1O,4482,-3,4,-1,-5,0
Nc1ncnc2c1ncn2[C@@H]1O[C@H](C(=O)N[C@@H](CO)Cc2ccccc2)[C@@H](O)[C@H]1O,5923,-4,.,-1,.,5
CC(C)CCN=Cc1c(O)n(-c2ccccc2)c(=O)c2ccccc12,22931*,1,7,?,-4,-1
CCc1ccc(C=NC23CN4CN(CN(C4)C2)C3)s1,16887*,-7,6,?,-4,-1
CC(C)=CCC[C@H](C)C[C@@H]1Cc2[nH]c(=S)[nH]c(=O)c2[C@@H](c2ccc(F)cc2)O1,5657,6,.,0,.,5
O=C(Nc1ccc(Br)cn1)c1ccc(COc2c(F)c(F)cc(F)c2F)o1,7779,-1,.,0,.,3
Nc1c(S(=O)(=O)c2cccs2)c2nc3ccccc3nc2n1Cc1ccccc1,16336*,-2,15,2,1,3
O=C(Cc1ccccc1)Nc1ccc(N2CCN(Cc3ccccc3F)CC2)cc1,17943*,6,24,?,3,-12
CC(C)C(c1nnnn1C1CCCC1)N1CCCc2ccccc21 (stereo not drawn),24060*,-2,-9,-3,-4,-2
COc1ccc(Cl)cc1Nc1nc(N)nc(C(F)(F)F)n1,12088,-12,37,-2,2,-6
COc1ccc(C(=O)CSc2nnc(-c3cccnc3)n2Cc2ccco2)cc1,10586,4,32,0,2,-6
O=C(CSc1nnc(CNc2ccc(F)cc2)o1)N1c2ccccc2Sc2ccccc21,20080*,0,16,2,11,-3
Cc1ccc(-c2cc(NC(=O)CSc3n[nH]c(N)n3)n(-c3ccccc3)n2)cc1,4856,4,39,0,-2,-4
OCCN(Cc1ccccc1)Cc1ccccc1Cl,23592*,-1,-4,?,0,-3
CS(=O)(=O)N(CC(=O)Nc1ccc2c(c1)OCCO2)Cc1ccccc1,21816*,0,-18,2,6,0
CCNS(=O)(=O)c1ccc(CCC(=O)NC2CCCC2)cc1,2453,-1,-8,0,0,-1
Cc1cc(NC(=O)CCC(=O)N(CC(=O)NCC2CCCO2)c2ccc(C(C)C)cc2)no1 (stereo not drawn),5446,-1,17,1,-1,0
